According to PubChem BioAssay (Tox21):
Inconclusive results are not listed. Active and inactive are the calls of the source. Unless noted, the call rests on the fitted dose curve; in most records, active means well fitted curve in the direction sought with a large enough effect in the repeat runs; inconclusive means weak or mixed curves; inactive means no such curve, though single readings can be large; an effect the other way counts as inactive or inconclusive.

What was measured:
[1] = biological target: Progesterone receptor (Homo sapiens) (UniProt P06401); test: qHTS assay to identify small molecule antagonists of the progesterone receptor (PR) signaling pathway (AID 1346795; active means well fitted inhibition curve with a large enough effect in the signal ratio in the repeat runs, not every such curve was filed as active; the % refers to the signal ratio; further: potency means the concentration at half of the fitted maximal effect; on activity change, negative = inhibition: on the % scale 0 is the no-effect control and ±100 the full control effect)
Chain of Progesterone receptor (Homo sapiens) (P06401 whole entry, looked up): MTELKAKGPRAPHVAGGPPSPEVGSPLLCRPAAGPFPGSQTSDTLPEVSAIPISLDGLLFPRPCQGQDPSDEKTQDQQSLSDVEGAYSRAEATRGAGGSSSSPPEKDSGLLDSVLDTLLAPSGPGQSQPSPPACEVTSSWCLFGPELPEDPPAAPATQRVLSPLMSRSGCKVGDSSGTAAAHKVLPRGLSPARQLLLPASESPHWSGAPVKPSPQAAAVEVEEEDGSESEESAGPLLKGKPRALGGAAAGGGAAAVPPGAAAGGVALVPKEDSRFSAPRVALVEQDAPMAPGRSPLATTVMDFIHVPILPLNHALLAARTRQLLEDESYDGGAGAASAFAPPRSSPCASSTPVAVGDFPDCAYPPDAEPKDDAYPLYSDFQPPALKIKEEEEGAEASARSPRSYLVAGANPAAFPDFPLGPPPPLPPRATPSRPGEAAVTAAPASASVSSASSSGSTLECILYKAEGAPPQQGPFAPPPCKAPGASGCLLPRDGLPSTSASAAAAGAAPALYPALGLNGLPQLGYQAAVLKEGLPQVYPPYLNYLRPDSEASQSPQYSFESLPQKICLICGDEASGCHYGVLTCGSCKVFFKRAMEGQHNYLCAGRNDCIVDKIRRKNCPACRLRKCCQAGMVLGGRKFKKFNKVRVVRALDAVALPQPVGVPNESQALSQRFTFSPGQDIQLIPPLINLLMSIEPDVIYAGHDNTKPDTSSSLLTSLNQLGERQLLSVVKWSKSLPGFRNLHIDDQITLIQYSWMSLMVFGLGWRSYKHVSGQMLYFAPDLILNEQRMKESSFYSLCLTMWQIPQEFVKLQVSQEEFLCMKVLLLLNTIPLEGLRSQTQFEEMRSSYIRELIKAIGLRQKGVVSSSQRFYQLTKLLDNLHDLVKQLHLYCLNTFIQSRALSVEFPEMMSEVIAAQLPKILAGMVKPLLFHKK
Outline: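 Antagonist mode with agonist R5020 at 1 nM final and 16 hr incubation at 37C. Reporter was beta-lactamase driven by UAS in HEK293T (PR-UAS-bla), 2% charcoal-stripped serum; signal from LiveBLAzer FRET substrate, 2 hr at room temperature.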

[2] = qHTS assay to identify small molecule antagonists of the progesterone receptor (PR) signaling pathway - cell viability counter screen (AID 1346798); further: nearly all actives have a fitted effect of over 50% in size; further: potency means the concentration at half of the fitted maximal effect
Outline: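 Cytotoxicity read as CellTiter-Glo luminescence (30 min, room temperature) in the same wells as the beta-lactamase readout. HEK293T PR-UAS-bla cells in charcoal-stripped 2% FBS received compound and R5020, then 16 h at 37C, 5% CO2.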

[3] = qHTS assay to identify small molecule agonists of the progesterone receptor (PR) signaling pathway - cell viability counter screen (AID 1346799; calls by dose curve; further: nearly all actives have a fitted effect of over 45% in size; further: potency means the concentration at half of the fitted maximal effect)
Outline: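 Cytotoxicity measured by CellTiter-Glo luminescence (30 min, RT) in the same wells as the PR beta-lactamase agonist read. Those HEK293T cells had 16 h compound treatment at 37 C in 2% charcoal-stripped FBS medium.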

[4] = qHTS assay to identify small molecule antagonists of the TGF-beta/Smad signaling pathway - cell viability counter screen (AID 1346824); further: on the % scale 0 is the no-effect control and ±100 the full control effect; nearly all actives have a fitted effect of over 50% in size
Outline: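 SBE-bla HEK 293T cells, incubated overnight, then compound plus 0.25 ng/mL TGF-beta1 (stock added) for 5 hr at 37 C. Viability was read in the same wells by CellTiter-Glo luminescence after 30 min at room temperature.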

[5] = qHTS assay to identify small molecule agonists of the TGF-beta/Smad signaling pathway - cell viability counter screen (AID 1346829); further: top concentration of the series differs between compounds; on the % scale 0 is the no-effect control and ±100 the full control effect; nearly all actives have a fitted effect of over 45% in size
Outline: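 Same-well cytotoxicity: CellTiter-Glo added after the 2 hr room-temperature beta-lactamase substrate step, luminescence measured 30 min later; cells had 5 hr of compound at 37 C.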

[6] = qHTS assay to identify small molecule agonists of the TGF-beta/Smad signaling pathway (AID 1346859; active means well fitted activation curve with a large enough effect in the signal ratio in the repeat runs, not every such curve was filed as active; the % refers to the signal ratio; further: series mostly up to about 77 µM; on the % scale 0 is the no-effect control and ±100 the full control effect)
Outline: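 Fluorescence (ex 405 nm; em 460 and 530 nm) was read 2 h after LiveBLAzer FRET substrate at RT. The preceding compound treatment of overnight-plated SBE-bla HEK293T cells lasted 5 h at 37 C.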

[7] = Human pregnane X receptor (PXR) small molecule agonists, qHTS cell viability counter screen (AID 1346977); further: nearly all actives have a fitted effect of over 50% in size; further: potency means the concentration at half of the fitted maximal effect
Outline: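 Same-well viability read: CellTiter-Fluor added after 23 hr compound exposure, fluorescence measured 1 hr later. Cells were PXR-Luc HepG2 seeded at 2,000/well in 5% charcoal-stripped FBS medium, rested 5 hr before dosing at 37 C.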

[8] = Caspase-3/7 induction in HepG2 cells by small molecules, qHTS assay (AID 1346978); further: nearly all actives have a fitted effect of over 15% in size; further: potency means the concentration at half of the fitted maximal effect
Outline: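 Wild-type HepG2 cells, 2,000/well, settled 5 hr at 37 C and 5% CO2, then compound-treated for 17 hr; caspase-3/7 activity read by luminescent Caspase-Glo 3/7 after 30 min at room temperature.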

[9] = Caspase-3/7 induction in CHO-K1 cells by small molecules, qHTS cell viability counter screen (AID 1346979); further: nearly all actives have a fitted effect of over 35% in size; further: potency means the concentration at half of the fitted maximal effect
Outline: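 Cytotoxicity counter screen: CellTiter-Fluor added to compound-treated wild-type CHO-K1 cells at 16 h (37C, 5% CO2), fluorescence measured 1 h later; same wells as caspase-3/7 measurement.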

[10] = Caspase-3/7 induction in CHO-K1 cells by small molecules, qHTS assay (AID 1346980); further: on the % scale 0 is the no-effect control and ±100 the full control effect; nearly all actives have a fitted effect of over 15% in size
Outline: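 Wild-type CHO-K1 cells exposed to compounds for 17hr at 37 C, 5% CO2. Caspase-3/7 activity then measured by Caspase-Glo 3/7 luminescence after 30min at room temperature.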

[11] = biological target: Nuclear receptor subfamily 1 group I member 2 (Homo sapiens) (UniProt O75469); test: Human pregnane X receptor (PXR) small molecule agonists, qHTS assay (AID 1346982); further: nearly all actives have a fitted effect of over 35% in size; further: potency means the concentration at half of the fitted maximal effect
Chain of Nuclear receptor subfamily 1 group I member 2 (Homo sapiens) (O75469 whole entry, looked up): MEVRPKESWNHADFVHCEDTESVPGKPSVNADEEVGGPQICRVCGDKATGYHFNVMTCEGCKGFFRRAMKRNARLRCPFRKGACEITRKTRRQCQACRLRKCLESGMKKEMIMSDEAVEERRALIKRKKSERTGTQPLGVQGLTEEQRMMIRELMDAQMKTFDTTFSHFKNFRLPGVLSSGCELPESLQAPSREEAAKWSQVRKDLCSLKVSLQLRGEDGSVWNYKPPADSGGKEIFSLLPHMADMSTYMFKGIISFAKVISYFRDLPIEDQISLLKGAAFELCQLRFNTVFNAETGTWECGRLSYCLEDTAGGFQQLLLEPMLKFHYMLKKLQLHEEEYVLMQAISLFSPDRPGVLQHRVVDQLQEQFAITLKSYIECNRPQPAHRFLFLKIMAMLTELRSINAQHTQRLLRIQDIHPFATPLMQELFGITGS
Outline: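 Agonist mode qHTS: PXR-Luc HepG2 cells plated 5 hr before DMSO-dissolved compounds were pinned in, cultured 24 hr at 37 C, 5% CO2; ONE-Glo luminescence readout.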

[12] = biological target: Cytochrome P450 2D6 (Homo sapiens) (UniProt P10635); test: Cytochrome P450 Family 2 Subfamily D Member 6 (CYP2D6) small molecule antagonists: luciferase reporter qHTS assay (AID 1671196); further: nearly all actives have a fitted effect of over 50% in size; further: potency means the concentration at half of the fitted maximal effect
Chain of Cytochrome P450 2D6 (Homo sapiens) (P10635 whole entry, looked up): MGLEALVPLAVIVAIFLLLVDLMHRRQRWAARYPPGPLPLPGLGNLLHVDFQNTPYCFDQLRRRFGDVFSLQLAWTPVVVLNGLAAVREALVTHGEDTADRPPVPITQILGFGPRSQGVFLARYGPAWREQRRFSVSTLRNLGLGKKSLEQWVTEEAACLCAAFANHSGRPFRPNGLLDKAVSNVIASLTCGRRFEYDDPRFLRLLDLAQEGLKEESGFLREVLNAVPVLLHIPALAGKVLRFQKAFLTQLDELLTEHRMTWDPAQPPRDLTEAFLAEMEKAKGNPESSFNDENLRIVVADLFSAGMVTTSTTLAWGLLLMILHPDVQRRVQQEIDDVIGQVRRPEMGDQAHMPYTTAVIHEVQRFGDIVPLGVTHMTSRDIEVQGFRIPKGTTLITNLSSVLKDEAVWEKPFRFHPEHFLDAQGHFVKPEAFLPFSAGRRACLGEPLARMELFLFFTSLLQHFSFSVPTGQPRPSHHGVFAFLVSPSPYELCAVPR
Outline: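 P450-Glo format: CYP2D6 converts a proluciferin substrate to luciferin in an NADPH-driven reaction lasting 1 h at room temperature. Light output, proportional to CYP2D6 activity, reflects interference by test chemicals.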

[13] = biological target: Cytochrome P450 2C19 (Homo sapiens) (UniProt P33261); test: Cytochrome P450 Family 2 Subfamily C Member 19 (CYP2C19) small molecule antagonists: luciferase reporter qHTS assay (AID 1671197); further: nearly all actives have a fitted effect of over 65% in size; further: potency means the concentration at half of the fitted maximal effect
Chain of Cytochrome P450 2C19 (Homo sapiens) (P33261 whole entry, looked up): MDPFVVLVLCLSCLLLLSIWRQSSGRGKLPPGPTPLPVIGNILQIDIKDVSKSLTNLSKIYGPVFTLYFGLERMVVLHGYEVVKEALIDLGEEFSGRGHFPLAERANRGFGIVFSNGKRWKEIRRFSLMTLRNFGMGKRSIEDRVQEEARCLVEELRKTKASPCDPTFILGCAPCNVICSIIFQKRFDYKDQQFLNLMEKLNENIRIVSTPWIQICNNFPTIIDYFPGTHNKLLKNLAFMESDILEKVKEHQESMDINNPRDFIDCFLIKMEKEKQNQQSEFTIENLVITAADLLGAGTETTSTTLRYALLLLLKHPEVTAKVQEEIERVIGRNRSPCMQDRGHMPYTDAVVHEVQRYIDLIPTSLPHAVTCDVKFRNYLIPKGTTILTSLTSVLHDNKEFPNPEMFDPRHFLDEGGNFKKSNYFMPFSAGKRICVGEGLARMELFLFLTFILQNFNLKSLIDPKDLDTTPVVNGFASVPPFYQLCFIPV
Outline: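 Quantitative high-throughput screen of the Tox21 library using CYP2C19 with proluciferin substrate. Reaction: NADPH regeneration, 37C, 1 h, after 10 min compound preincubation at room temperature. Readout: luminescence.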

[14] = biological target: Cytochrome P450 2C9 (Homo sapiens) (UniProt P11712); test: Cytochrome P450 Family 2 Subfamily C Member 9 (CYP2C9) small molecule antagonists: luciferase reporter qHTS assay (AID 1671198); further: nearly all actives have a fitted effect of over 50% in size; further: potency means the concentration at half of the fitted maximal effect
Chain of Cytochrome P450 2C9 (Homo sapiens) (P11712 whole entry, looked up): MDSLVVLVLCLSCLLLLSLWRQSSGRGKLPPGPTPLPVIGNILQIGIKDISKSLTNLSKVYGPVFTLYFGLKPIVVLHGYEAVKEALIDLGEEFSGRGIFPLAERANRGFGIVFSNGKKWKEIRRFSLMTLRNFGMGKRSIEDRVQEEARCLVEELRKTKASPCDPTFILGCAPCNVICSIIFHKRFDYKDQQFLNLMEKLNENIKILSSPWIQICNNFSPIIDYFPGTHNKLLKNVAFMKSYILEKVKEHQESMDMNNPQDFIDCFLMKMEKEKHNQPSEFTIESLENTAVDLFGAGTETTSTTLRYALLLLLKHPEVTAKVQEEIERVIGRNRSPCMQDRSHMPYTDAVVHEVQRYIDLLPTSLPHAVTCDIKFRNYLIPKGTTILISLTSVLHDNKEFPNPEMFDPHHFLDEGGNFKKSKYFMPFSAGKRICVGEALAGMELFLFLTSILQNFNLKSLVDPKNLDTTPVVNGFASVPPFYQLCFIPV
Outline: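 P450-Glo proluciferin substrate with CYP2C9 enzyme; 10 min RT preincubation, then NADPH regeneration 1 h at 37C; luciferin detection reagent 20 min RT, luminescence in relative luminescence units.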

[15] = Caspase-3/7 induction in HepG2 cells by small molecules, qHTS cell viability counter screen (AID 1346981); further: nearly all actives have a fitted effect of over 30% in size; further: potency means the concentration at half of the fitted maximal effect
Outline: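 Steps: seed 2,000 HepG2 cells per well; incubate 5 hr at 37 C; pin-add compounds in DMSO; incubate 16 hr; add CellTiter-Fluor; after 1 hr at 37 C and 5% CO2, read fluorescence.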

[16] = biological target: Thyrotropin-releasing hormone receptor (Homo sapiens) (UniProt P34981); test: qHTS assay to identify small molecule antagonists of the thyrotropin-releasing hormone receptor (TRHR) signaling pathway (AID 1346877; active means well fitted inhibition curve with a large enough effect in the repeat runs, not every such curve was filed as active; further: series mostly up to about 51 µM; on the % scale 0 is the no-effect control and ±100 the full control effect)
Chain of Thyrotropin-releasing hormone receptor (Homo sapiens) (P34981 whole entry, looked up): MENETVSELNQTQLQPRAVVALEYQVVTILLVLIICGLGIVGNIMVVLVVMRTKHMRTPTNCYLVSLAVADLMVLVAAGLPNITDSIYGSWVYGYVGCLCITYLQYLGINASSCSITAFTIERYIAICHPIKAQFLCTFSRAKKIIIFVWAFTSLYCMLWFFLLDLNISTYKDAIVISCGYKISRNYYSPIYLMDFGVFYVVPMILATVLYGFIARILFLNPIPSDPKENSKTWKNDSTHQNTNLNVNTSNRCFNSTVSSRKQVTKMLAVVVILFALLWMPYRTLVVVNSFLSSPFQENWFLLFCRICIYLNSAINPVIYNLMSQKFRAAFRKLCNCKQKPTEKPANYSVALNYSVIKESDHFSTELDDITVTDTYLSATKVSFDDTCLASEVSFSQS
Outline: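 Cells (TRHR-HEK293) are plated and kept 18 h at 37 °C/5% CO2. A calcium-sensitive dye is added for 2 h, compound follows for 5 min at room temperature, and TRH is then given at 1 nM final.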

[17] = biological target: Thyrotropin-releasing hormone receptor (Homo sapiens) (UniProt P34981); test: qHTS assay to identify small molecule agonists of the thyrotropin-releasing hormone receptor (TRHR) signaling pathway (AID 1346891; calls by dose curve; further: series mostly up to about 58 µM; on the % scale 0 is the no-effect control and ±100 the full control effect)
Outline: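 Agonist-mode intracellular calcium readout: kinetic fluorescence over 3 min at 1 s intervals after compound addition to TRHR-HEK293 cells (18 h seeded, 2 h dye-loaded at 37 C). Fifteen concentrations, triplicates.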

[18] = biological target: Nuclear receptor subfamily 1 group I member 2 (Rattus norvegicus) (UniProt Q9R1A7); test: Rat pregnane X receptor (rPXR) activation by small molecules, qHTS assay (AID 1346983); settings: rPXR luciferase reporter cells, One-Glo luminescence, 24 h; max activation: stronger effect = higher value; further: nearly all actives have a fitted effect of over 20% in size; further: potency means the concentration at half of the fitted maximal effect
Chain of Nuclear receptor subfamily 1 group I member 2 (Rattus norvegicus) (Q9R1A7 whole entry, looked up): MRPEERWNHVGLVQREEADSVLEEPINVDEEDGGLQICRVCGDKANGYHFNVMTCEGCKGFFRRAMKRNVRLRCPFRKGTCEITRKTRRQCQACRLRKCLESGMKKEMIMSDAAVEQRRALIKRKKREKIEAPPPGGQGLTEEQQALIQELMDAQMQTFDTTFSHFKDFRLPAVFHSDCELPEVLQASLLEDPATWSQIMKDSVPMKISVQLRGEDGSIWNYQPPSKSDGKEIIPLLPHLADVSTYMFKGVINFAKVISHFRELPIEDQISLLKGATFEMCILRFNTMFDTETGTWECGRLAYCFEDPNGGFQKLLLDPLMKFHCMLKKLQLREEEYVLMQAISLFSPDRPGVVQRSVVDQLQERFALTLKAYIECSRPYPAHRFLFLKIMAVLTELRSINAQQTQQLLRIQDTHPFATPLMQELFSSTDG
Outline: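 Cell-based rPXR activation assay: rPXR cells, 2,000 per well, rested 5hr at 37 C, then exposed to compounds in DMSO for 24 hr at 37 C. Luciferase activity read by One-Glo luminescence after 30 min at room temperature.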

[19] = biological target: Nuclear receptor subfamily 1 group I member 2 (Homo sapiens) (UniProt O75469); test: CYP3A4 induction through human pregnane X receptor (PXR) by small molecules, qHTS assay (AID 1346984); further: potency means the concentration at half of the fitted maximal effect; nearly all actives have a fitted effect of over 40% in size
Outline: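 Steps: seed DPX-2 cells, 5 hr at 37C; pin-transfer compounds; 24 hr at 37C; add Luciferin-IPA (3uM final), 3 hr at 37C; add One-Glo, 30 min RT; read luminescence.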

CC1CCCCC1
inactive: Potency [1] | Potency [2] | Potency [3] | Potency [4] | Potency [5] | Potency [6] | Potency [7] | Potency [8] | Potency [9] | Potency [10] | Potency [11] | Potency [12] | Potency [13] | Potency [14]

CC1=CCC(=O)O1
inactive: Potency [1] | Potency [2] | Potency [3] | Potency [4] | Potency [5] | Potency [6] | Potency [7] | Potency [8] | Potency [9] | Potency [15] | Potency [12] | Potency [13] | Potency [14]

COC(=O)C1=C(C)NC(C)=C(C(=O)OCCCN2CCC(c3ccccc3)(c3ccccc3)CC2)C1c1cccc([N+](=O)[O-])c1 (configuration not stated)
inactive: Potency [4] | Potency [6] | Potency [16] | Potency [17]
active: Potency [1] 18.8 µM | Potency [2] 18.8 µM | Potency [3] 13.3 µM | Potency [7] 26.6 µM | Potency [9] 26.6 µM | Potency [15] 29.8 µM | Potency [18] 5.01 µM

O[C@@H](c1cc(C(F)(F)F)nc2c(C(F)(F)F)cccc12)[C@H]1CCCCN1
inactive: Potency [5] | Potency [6] | Potency [16] | Potency [11] | max activation [18] -16.9% | Potency [14]
active: Potency [1] 23.7 µM | Potency [2] 26.6 µM | Potency [3] 26.6 µM | Potency [7] 26.6 µM | Potency [8] 26.6 µM | Potency [9] 26.6 µM

CCCCCCCCCCCCCCCCCO
inactive: activity change, negative = inhibition [1] 1.26% [at 18.9 µM] | activity change, negative = cytotoxicity [2] -7.24% [at 18.9 µM] | activity change, negative = cytotoxicity [3] -18.8% [at 19 µM] | viability change, negative = cytotoxic [4] -8.2% [at 15.8 µM] | activity change, negative = cytotoxicity [5] -0.289% [at 15.8 µM] | activation [6] -0.867% [at 15.8 µM] | activity, negative = inhibition [16] 0.827% [at 10.5 µM] | activation [17] 0.0338% [at 11.8 µM] | activity change, negative = cytotoxicity [7] 3.58% [at 19 µM] | caspase activation [8] 0.39% [at 19 µM] | caspase-3/7 activation [10] 1.08% [at 19 µM] | activity change, negative = cytotoxicity [15] 9.49% [at 19 µM] | activation [11] 4.62% [at 19 µM] | activity change, negative = inhibition [12] -4.81% [at 23.6 µM] | activity change, negative = inhibition [13] -5.64% [at 23.6 µM] | activity change, negative = inhibition [14] -2.94% [at 23.6 µM]

CC[N+](CC)(CC)Cc1ccccc1
active: Potency [12] 35.6 µM
inactive: Potency [1] | Potency [2] | Potency [3] | Potency [4] | Potency [5] | Potency [6] | Potency [16] | Potency [17] | Potency [7] | Potency [8] | Potency [10] | Potency [15] | Potency [11] | Potency [13] | Potency [14]

CCCCCCCC/C=C\CCCCCCCC(=O)N(C)CC(=O)O
active: Potency [1] 24.3 µM | Potency [3] 68.6 µM | Potency [9] 68.6 µM | Potency [14] 44.8 µM
inactive: Potency [4] | Potency [5] | Potency [6] | Potency [16] | Potency [17] | Potency [7] | Potency [8] | Potency [10] | Potency [15] | Potency [11] | Potency [12]

CN1CCN(C2Cc3ccccc3Sc3ccc(Cl)cc32)CC1 (configuration not stated)
active: Potency [1] 26.6 µM | Potency [3] 29.8 µM | Potency [7] 26.6 µM | Potency [19] 31.6 µM | Potency [12] 0.347 µM | Potency [13] 11 µM
inactive: Potency [5] | Potency [6] | Potency [16] | Potency [17] | Potency [10] | Potency [11]

Clc1ccc(C(Cn2ccnc2)OCc2c(Cl)cccc2Cl)c(Cl)c1 (configuration not stated)
inactive: Potency [4] | Potency [5] | Potency [6] | Potency [8] | Potency [10]
active: Potency [1] 4.22 µM | Potency [2] 5.96 µM | Potency [3] 5.96 µM | Potency [7] 23.7 µM | Potency [9] 21.1 µM

O=C1NCN(c2ccccc2)C12CCN(CCCC(c1ccc(F)cc1)c1ccc(F)cc1)CC2
active: Potency [1] 26.6 µM | Potency [7] 29.8 µM | Potency [9] 33.5 µM
inactive: Potency [3] | Potency [16] | Potency [17] | Potency [11]

CCCCCCCCCCCCCCCC
active: Potency [14] 39.9 µM
inactive: Potency [1] | Potency [3] | Potency [4] | Potency [5] | Potency [6] | Potency [7] | Potency [8] | Potency [10] | Potency [15] | Potency [12] | Potency [13]

NC(=O)c1ccccc1N
inactive: Potency [1] | Potency [3] | Potency [4] | Potency [5] | Potency [6] | Potency [16] | Potency [17] | Potency [7] | Potency [8] | Potency [10] | Potency [15] | Potency [11] | Potency [14]
active: Potency [13] 35.8 µM

C/C=C/C(=O)C1=C(C)CCCC1(C)C
active: Potency [13] 79.6 µM
inactive: Potency [1] | Potency [4] | Potency [5] | Potency [6] | Potency [16] | Potency [17] | Potency [7] | Potency [8] | Potency [10] | Potency [15] | Potency [12] | Potency [14]

CN(C)c1ccc(N=Nc2ccccc2C(=O)O)cc1
active: Potency [1] 15.4 µM | Potency [7] 61.1 µM | Potency [9] 9.69 µM | Potency [11] 21.7 µM | Potency [12] 39.9 µM | Potency [13] 35.6 µM | Potency [14] 31.7 µM
inactive: Potency [4] | Potency [5] | Potency [6] | Potency [16] | Potency [17] | Potency [8] | Potency [10]

CCOC(=O)CN
inactive: Potency [1] | Potency [2] | Potency [3] | Potency [4] | Potency [5] | Potency [6] | Potency [7] | Potency [8] | Potency [9] | Potency [10] | Potency [15] | Potency [13] | Potency [14]
